Source: PubChem BioAssay AID2685 (National Center for Advancing Translational Sciences (NCATS), 2010)
Among all 320,000 compounds or so, about 2,100 (0.66%) were called active. Inconclusive results (about 53%) are left out. The call rests on the fitted dose curve; in most records, active means well fitted inhibition curve with a large enough effect in the signal ratio, with a control signal flat (not every such curve was filed as active); inconclusive means small, poorly fitted or top-dose-only effect, or effect the other way, or a change in a side signal; inactive means flat fitted curve, though single readings scatter; the % refers to the signal ratio. This excerpt belongs to a sample that is enriched for actives.

assay: qHTS Assay for Lipid Storage Modulators in Drosophila S3 Cells; conditions: BODIPY lipid droplet fluorescence, 18-24 h, cells fed with added oleic acid; cell number change: measured here: cell count max response; series mostly up to 46.1 µM;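 on cell number change: cells counted by Cell Tracker Red CMTPX staining in the red channel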
Procedure, shortened: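 Drosophila S3 cells loaded with oleic acid (400 uM, as added) and compounds at several concentrations; lipid droplets imaged by 488-nm laser-scanning cytometry, 500–530 nm intensity and object ratio to cell channel. Percent activity normalized to 20 uM Triacsin C.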
Potency means the concentration at half of the fitted maximal effect.

SMILES	Potency	cell number change
O=C(COC(=O)c1ccc(OC(F)F)cc1)NCCNC(=O)COC(=O)c1ccc(OC(F)F)cc1	inactive	-4.4%
O=C(CN(C(=O)CCC(=O)Nc1nccs1)c1ccc2c(c1)OCO2)NCC1CCCO1 (stereo unspecified)	inactive	2.62%
O=C(NCc1csc(-c2cccs2)n1)Nc1ccc(C(F)(F)F)cc1	inactive	-0.569%
Cc1ccc(S(=O)(=O)N(C)C)cc1NC(=O)c1cncc(Br)c1	8.2 µM (active)	-18%
Cc1ccc2c(CC(=O)NCc3cccs3)coc2c1	inactive	20.1%
CS(=O)(=O)N(CC(=O)NCC1CCCO1)c1cccc(Cl)c1 (stereo unspecified)	inactive	–
O=C(CCCc1ccccc1)c1ccc2c(c1)OCCO2	inactive	-0.322%
O=C(COc1ccc(Cl)cc1Cl)N/N=C/c1ccc(OC2OC(CO)C(O)C(O)C2O)cc1 (stereo unspecified)	inactive	14.9%
CNC(=O)C(=O)Nc1cc2c3c(c1)CCC(=O)N3CCC2	inactive	-5.6%
O=[N+]([O-])c1ccc(CN2CCCCCC2)s1	inactive	-8.81%
CC(=O)NCCn1c(SCC#N)nc2ccccc2c1=O	inactive	8.06%
COc1ccc(NC(=O)c2cc(S(=O)(=O)N3CCOCC3)cn2C)cc1Cl	inactive	-8.07%
CN(C)S(=O)(=O)N1CCC(Oc2cccc(C(=O)NC3CCCCCC3)c2)CC1	inactive	–
CC(C)=C1C2CCC1C1C(=O)N(c3nc(-c4ccc(F)cc4)c(C)s3)C(=O)C21 (stereo unspecified)	inactive	-3.6%
O=C(COc1ccc2c3c(c(=O)oc2c1)CCC3)N1CCN(c2ccccc2)CC1	inactive	28.4%
O=C(C1=C(O)C(=O)N(CCCn2ccnc2)C1c1ccccc1)c1ccco1 (stereo unspecified)	inactive	-0.647%
Cc1cc(Oc2ccccc2)nc(NCc2ccccc2)n1	inactive	-8.62%
N#CC(C(=O)Nc1ccccc1)=C1CCCCC1	inactive	–
COc1ccc(CNC(=O)c2noc(C(C)C)c2[N+](=O)[O-])cc1	inactive	2.44%
Cc1c(N=C/C=C/c2ccccc2)cnn1C	inactive	0.211%

SMILES	Potency	cell number change
O=C(CSc1nnnn1-c1ccccc1)N1N=CCC1c1ccccc1 (stereo unspecified)	inactive	-5.17%
CCc1cccc2c(C(=O)COC(=O)c3cccc(S(=O)(=O)N(C)C4CCCCC4)c3)c[nH]c12	inactive	6.53%
N#CC1=C(Nc2ccccc2)SC=C(c2ccc(Cl)c(Cl)c2)N=C1N1CCOCC1	inactive	-15.3%
Cn1c(SCc2ccccn2)nc2c1c(=O)[nH]c(=O)n2C	2.59 µM (active)	0.681%
CC(=O)N1CCN(c2nc3ccc([N+](=O)[O-])cc3s2)CC1	inactive	-3.82%
Cc1csc(Sc2ccc([N+](=O)[O-])cc2C(=O)OCC(=O)NC(=O)NC(C)(C)C)n1	inactive	–
COc1cccc(/C=C2/C(=O)NN(c3ccc(F)cc3)C2=O)c1	inactive	8.15%
CCC(=O)NC1(C(F)(F)F)C(=O)Nc2c1c(=O)n(C)c(=O)n2C (stereo unspecified)	inactive	7.51%
COc1cc(C(=O)Nc2cccc(-c3nc4ccccc4o3)c2C)cc(OC)c1OC	inactive	-6.82%
CCn1c(=O)n(CC)c2cc(N3CCCC3)c(NC(=O)c3cc(Cl)ccc3OC)cc21	5.8 µM (active)	-12.8%
COc1cccc(C2=NOC(C(=O)Nc3ccc4c(c3)OCO4)C2)c1 (stereo unspecified)	inactive	7.67%
Cc1ccc(-n2ncc(C(=O)N3CCN(C(=O)c4ccco4)CC3)c2-n2cccc2)cc1	inactive	-13.4%
CCN1CCN(C(=O)CNC(=O)c2nn(-c3ccc(OC)cc3)c(=O)c3ccccc23)CC1	inactive	8.11%
Cc1ccc(CS(=O)Cc2ccc(C(=O)N3CCN(c4ccccn4)CC3)o2)cc1 (stereo unspecified)	7.31 µM (active)	–
COC(=O)Cc1c(C)nc2nc(NCc3cccc([N+](=O)[O-])c3)[nH]n2c1=O	inactive	22.4%
Cc1cc(NC(=O)CCC(=O)N(CC(=O)NCC2CCCO2)c2ccc(C)c(C)c2)no1 (stereo unspecified)	1.03 µM (active)	-10%
COc1cccc(NC(=O)CCNC(=O)c2ccccc2Cl)c1	inactive	-13.1%
Cc1ccc(NC(=O)CCC(=O)NNS(=O)(=O)c2ccc(Cl)cc2)cc1C	inactive	-13.3%
O=C(CN1C(=O)C(=O)N(C2CCCC2)C1=O)NCCc1ccc(Cl)cc1Cl	4.11 µM (active)	-0.378%
COc1ccc(C(C(=O)NCCC(C)C)N(CCO)C(=O)c2snc(C(N)=O)c2N)cc1 (stereo unspecified)	inactive	-7.09%

SMILES	Potency	cell number change
O=C(NCCC1CCCCN1S(=O)(=O)c1ccc(F)cc1)C(=O)NC1CC1 (stereo unspecified)	inactive	–
COc1ccc(N2CCN(CCCNC(=O)CN3C(=O)COc4ccccc43)CC2)cc1	inactive	-22.1%
COC(=O)C1CCN(C(=O)c2ccc(Cl)c(S(=O)(=O)NCc3cccnc3)c2)CC1	inactive	20.6%
CC(=O)Nc1ccc(NC(=O)CSc2ccc([N+](=O)[O-])cn2)cc1	inactive	0.135%
COc1cccc(-c2ncc3ccccc3c2COC(=O)c2ccc(Br)cc2)c1	inactive	2.33%
Cn1c(C(=O)O)cc2c(=O)n3ccccc3nc21	inactive	3.26%
O=C(O)COc1c(-c2ccc(Cl)cc2)oc2ccccc2c1=O	inactive	7.07%
CCCCNCCCOc1ccc(C)cc1Br	inactive	10%
CC(NC(=O)CN1c2cccc3cccc(c23)S1(=O)=O)c1ccc(S(N)(=O)=O)cc1 (stereo unspecified)	inactive	20.8%
CCN(CC)c1ccc(/C=C(/C#N)C(=O)NCc2ccccc2)o1	2.06 µM (active)	-20.4%
CCOC(=O)C1CCN(S(=O)(=O)c2ccc(OC)c(OC)c2)CC1	inactive	–
COc1cc([N+](=O)[O-])ccc1N/C=C/C(=O)c1cccs1	11.6 µM (active)	-11.2%
CC(OC(=O)c1nc(Cl)ccc1Cl)C(=O)Nc1ccccc1F (stereo unspecified)	inactive	-13.3%
COc1ccc(CN2CCSCC2)cc1C	23.1 µM (active)	8.44%
COc1ccccc1CNC(=O)N1CCN(S(=O)(=O)c2ccc(Cl)cc2)CC1	0.13 µM (active)	1.35%
O=C(NCC1CCCO1)c1ccc(NC(=O)c2ccc([N+](=O)[O-])cc2)cc1 (stereo unspecified)	inactive	13.2%
CCCCCCSc1ccc([C@@H]2[C@H]3C(=O)N(CC)C(=O)[C@H]3[C@]3(C(=O)OC)CCCN23)cc1	0.517 µM (active)	–
CCCCOC(=O)c1ccc(Nc2ncnc3nc[nH]c23)cc1	inactive	2.99%
CC(C)CN=C(NS(=O)(=O)c1ccccc1)C(Cl)(Cl)Cl	18.4 µM (active)	–
CC1=CC(C)C2C(=O)N(CCC[N+](C)(C)C)C(=O)C2C1 (stereo unspecified)	inactive	2.72%
